Test results published in the antibiotic and cytotoxicity screens of Wong et al. (2023).
Among all 39,000 compounds or so, about 3,300 (8.5%) were called active. The entries come from a sample that favours actives as a whole.

What follows are compounds tested on HepG2 (assay: cytotoxicity call (relative viability < 0.9)). Details: 10 µM.
With `Cc1ccc(S(=O)(=O)Nc2ccc3c(c2)C(=O)N([C@H](C)CO)C[C@@H](C)[C@H](CN(C)C(=O)C2CCCCC2)OCCCC[C@H](C)O3)cc1` the cytotoxicity call was “inactive”. With `C[C@@H]1CN([C@@H](C)CO)C(=O)c2cc(/C=C/c3ccccc3)cnc2O[C@H]1CN(C)C(=O)CN1CCOCC1` the cytotoxicity call was “inactive”. `COc1ccccc1S(=O)(=O)N(C)C[C@H]1Oc2cc(C#CCC(C)C)ccc2S(=O)(=O)N([C@@H](C)CO)C[C@@H]1C` was tested, and the cytotoxicity call was “inactive”. With `COc1ccc(CN(C)C[C@@H]2OCCCC[C@H](C)Oc3ccc(NC(=O)Nc4c(C)noc4C)cc3C(=O)N([C@H](C)CO)C[C@H]2C)cc1` the cytotoxicity call was “inactive”. In the case of `COc1cccc(S(=O)(=O)N(C)C[C@@H]2Oc3ncc(C#CCC(C)C)cc3C(=O)N([C@H](C)CO)C[C@H]2C)c1`, the cytotoxicity call is reported as “inactive”. For `CC[C@H](C)[C@H]1O[C@]2(CC[C@@H]1C)C[C@@H]1C[C@@H](C/C=C(\C)[C@@H](O[C@H]3C[C@H](OC)[C@@H](O[C@H]4C[C@H](OC)[C@@H](O)[C@H](C)O4)[C@H](C)O3)[C@@H](C)/C=C/C=C3\CO[C@@H]4[C@H](O)C(C)=C[C@@H](C(=O)O1)[C@]34O)O2`, the cytotoxicity call was “active”. For `COc1ccc2c3c([nH]c2c1)[C@@H](CO)N(C[C@]13CCN(CC1)C(=O)CN(C)C)S(=O)(=O)C`, the cytotoxicity call was “inactive”. `C[C@@H]1CN([C@H](C)CO)C(=O)c2cc(NC(=O)Nc3ccc4c(c3)OCO4)ccc2O[C@@H]1CN(C)C(=O)Nc1cccc2ccccc12` was tested, and the cytotoxicity call was “inactive”. With `O=c1c(O)c(-c2cc(O)c(O)c(O)c2)oc2cc(O)cc(O)c12` the cytotoxicity call was “inactive”. For `C[C@H]1CN([C@@H](C)CO)C(=O)Cc2cc(NC(=O)Nc3ccc(F)cc3)ccc2O[C@H]1CN(C)Cc1ccc(Cl)c(Cl)c1`, the cytotoxicity call was “active”. In the case of `C[C@H](CO)N1C[C@H](C)[C@@H](CN(C)C(=O)Nc2ccc(F)cc2)OCCCC[C@H](C)Oc2ccc(NS(=O)(=O)c3ccc(Cl)cc3)cc2C1=O`, the cytotoxicity call is reported as “inactive”. In the case of `Nc1ccc2cc3ccc(N)cc3nc2c1.O=S(=O)(O)O`, the cytotoxicity call is reported as “active”. `O=C(C[C@H]1C[C@H]2c3cc(NS(=O)(=O)c4ccc(F)cc4)ccc3O[C@H]2[C@@H](CO)O1)NCc1cccnc1` was tested, and the cytotoxicity call was “inactive”. With `O=C(C1=C[C@@H](c2csc3ccccc23)C[C@@H](OCc2ccc(CO)cc2)O1)N1CCN(Cc2ccc3c(c2)OCO3)CC1` the cytotoxicity call was “active”. For `C[C@H](CO)N1C[C@H](C)[C@H](CN(C)Cc2ccccc2)Oc2ccc(NC(=O)Nc3cccc4ccccc34)cc2C1=O`, the cytotoxicity call was “inactive”. In the case of `O=C(OC[C@H]1O[C@@H](OC(=O)c2cc(O)c(O)c(O)c2)[C@H](OC(=O)c2cc(O)c(O)c(O)c2)[C@@H](OC(=O)c2cc(O)c(O)c(O)c2)[C@@H]1OC(=O)c1cc(O)c(O)c(O)c1)c1cc(O)c(O)c(O)c1`, the cytotoxicity call is reported as “active”. With `COCc1cc(C)nc2n[nH]c(N)c12` the cytotoxicity call was “active”. For `C[C@@H]1CN([C@@H](C)CO)C(=O)c2cc(C#CC3CC3)cnc2O[C@H]1CN(C)S(=O)(=O)c1cccc(F)c1`, the cytotoxicity call was “inactive”. With `C[C@@H]1CN([C@@H](C)CO)C(=O)c2cc(NC(=O)Nc3cccc4ccccc34)ccc2O[C@H]1CN(C)Cc1ccc(Cl)c(Cl)c1` the cytotoxicity call was “inactive”. In the case of `NNC(=O)c1ccncc1`, the cytotoxicity call is reported as “inactive”. `COc1ccc(NC(=O)Nc2ccc3c(c2)C(=O)N([C@H](C)CO)C[C@@H](C)[C@H](CN(C)CC2CCCCC2)O3)cc1` was tested, and the cytotoxicity call was “inactive”. `C[C@H]1CN([C@@H](C)CO)C(=O)Cc2cc(NS(=O)(=O)c3cn(C)cn3)ccc2O[C@@H]1CN(C)CC1CCCCC1` was tested, and the cytotoxicity call was “inactive”. With `C[C@H](CO)N1C[C@H](C)[C@H](CN(C)S(=O)(=O)c2cn(C)cn2)Oc2ncc(-c3cccc(F)c3)cc2C1=O` the cytotoxicity call was “inactive”. In the case of `C[C@@H]1CN([C@@H](C)CO)C(=O)c2cccc(NC(=O)C3CCCCC3)c2O[C@@H]1CN(C)Cc1ccc(C(F)(F)F)cc1`, the cytotoxicity call is reported as “inactive”. For `Cc1noc(C)c1NC(=O)Nc1ccc2c(c1)C(=O)N([C@@H](C)CO)C[C@H](C)[C@H](CN(C)Cc1ccc(C(F)(F)F)cc1)OCCCC[C@@H](C)O2`, the cytotoxicity call was “inactive”. For `O=C(N/N=C/[C@H](O)[C@@H](O)[C@@H](O)[C@H](O)C(=O)O)c1ccccc1O`, the cytotoxicity call was “active”. For `C[C@@H]1CN([C@H](C)CO)S(=O)(=O)c2ccc(Br)cc2O[C@H]1CN(C)Cc1cccc(C(=O)O)c1`, the cytotoxicity call was “inactive”. With `C[C@@H]1CN([C@H](C)CO)C(=O)c2cc(NS(=O)(=O)c3ccc(Cl)cc3)ccc2O[C@@H](C)CCCCO[C@@H]1CN(C)S(=O)(=O)c1ccccc1` the cytotoxicity call was “inactive”. For `C[C@H]1CCCCO[C@H](CN(C)C(=O)Nc2cccc3ccccc23)[C@@H](C)CN([C@@H](C)CO)C(=O)c2cc(NC(=O)CCC(F)(F)F)ccc2O1`, the cytotoxicity call was “active”. With `C[C@@H]1CN([C@@H](C)CO)C(=O)c2cc(C#CCc3ccccc3)cnc2O[C@@H]1CN(C)C(=O)C1CCOCC1` the cytotoxicity call was “inactive”. For `Cc1ccc(S(=O)(=O)Nc2ccc3c(c2)C(=O)N([C@@H](C)CO)C[C@H](C)[C@H](CN(C)Cc2ccc4c(c2)OCO4)OCCCC[C@H](C)O3)cc1`, the cytotoxicity call was “inactive”. In the case of `C[C@@H]1CN([C@H](C)CO)C(=O)c2cc(NC(=O)C3CCCCC3)ccc2O[C@@H](C)CCCCO[C@@H]1CN(C)C(=O)CCC(F)(F)F`, the cytotoxicity call is reported as “inactive”. `Cc1ccc(S(=O)(=O)Nc2ccc3c(c2)C(=O)N([C@H](C)CO)C[C@@H](C)[C@H](CN(C)C(=O)Nc2ccccc2)OCCCC[C@H](C)O3)cc1` was tested, and the cytotoxicity call was “inactive”. For `CC(=O)N(O)CCCCCNC(=O)CCC(=O)N(O)CCCCCNC(=O)CCC(=O)N(O)CCCCCN`, the cytotoxicity call was “active”. With `Cc1ccccc1S(=O)(=O)N1C[C@@H](O)COC[C@H]2O[C@H](CC(=O)N3CCC(Cc4ccccc4)CC3)CC[C@@H]21` the cytotoxicity call was “active”. `Cc1noc(C)c1NC(=O)N(C)C[C@H]1Oc2ccc(NC(=O)C3CC3)cc2C(=O)N([C@H](C)CO)C[C@@H]1C` was tested, and the cytotoxicity call was “inactive”. For `COCN(C#N)c1nc(N(C)C)nc(N(C)C)n1`, the cytotoxicity call was “inactive”. In the case of `CC1(C)CCC2(C(=O)O)CCC3(C)C(=CCC4C5(C)CCC(O)C(C)(C)C5CCC43C)C2C1` (stereo not given), the cytotoxicity call is reported as “inactive”. With `C[C@H]1CN([C@@H](C)CO)S(=O)(=O)c2ccc(C#Cc3cccnc3)cc2O[C@@H]1CN(C)C(=O)CN(C)C` the cytotoxicity call was “inactive”. With `C=C/C=C/[C@@H]1C(=C)CN2[C@H]1[C@H](Cc1ccccc1)OC(=O)[C@@H]2Cc1ccc(-n2cc(COc3ccccc3/C=C(C)/C=C/C(=O)NO)nn2)cc1` the cytotoxicity call was “inactive”. With `COc1ccc(C=CC(=O)O)cc1OC` the cytotoxicity call was “inactive”. With `O=c1cc(-c2ccccc2)oc2ccccc12` the cytotoxicity call was “inactive”. `COc1ccc(S(=O)(=O)Nc2cccc3c2O[C@H](CN(C)Cc2ccc(Oc4ccccc4)cc2)[C@@H](C)CN([C@@H](C)CO)C3=O)cc1` was tested, and the cytotoxicity call was “inactive”. For `CON=C1CC2(CC3CC(CC=C(C)CC(C)C=CC=C4COC5C(O)C(C)=CC(C(=O)O3)C45O)O2)OC(C(C)=CC(C)C)C1C` (stereo not given), the cytotoxicity call was “active”. For `C[C@H](CO)N1C[C@H](C)[C@@H](CN(C)Cc2ccccc2)OCCCC[C@H](C)Oc2ccc(NC(=O)NC3CCCCC3)cc2C1=O`, the cytotoxicity call was “inactive”. With `C[C@H](CO)N1C[C@H](C)[C@H](CN(C)S(=O)(=O)c2cn(C)cn2)Oc2ccc(NC(=O)C3CCCCC3)cc2C1=O` the cytotoxicity call was “inactive”.
